# Vaccinia mCherry: vaccinia inhibition (mCherry reporter); Potency, µM (top dose mostly 36.5 µM), for the others: top-dose activity change, negative = inhibition, usual class: inhibitors; 0.63% of 310,000 active; AID 720579; Vaccinia virus mCherry reporter infection, fluorescence; calls by dose curve; tested in A549 cells; note: potency is the fitted concentration of half-maximal effect; nearly all actives have a fitted effect of over 35% in size
# HCMV antiviral: inhibitors of human cytomegalovirus. 4.5% of 410,000 active. AID 1259415. HFF cells, HCMV-luciferase reporter, 72 h; hits give low values. activity change, negative = inhibition, % at 57.5 µM; in the data active = activity change below about -60%; inconclusive = no clear call, values can overlap the other calls; inactive = above about -39%
#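 Screen run at 2 compound doses on HFFs infected with reporter HCMV, MOI 1 PFU/cell. Luciferase activity from cell lysates at 72 h post infection gave inhibition relative to buffer-only and Salinomycin wells.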
# Vaccinia Venus: inhibitors of vaccinia virus (Venus reporter) | Vaccinia virus Venus reporter expression, fluorescence | Potency, µM (series often up to 36.5 µM), for the others: at the top dose activity change, negative = inhibition, hits mostly inhibitors | 0.46% of 330,000 active | AID 720580; calls by dose curve; tested in A549 cells; note: potency is the fitted concentration of half-maximal effect; nearly all actives have a fitted effect of over 30% in size
# Marburg entry inh: Marburg virus entry inhibition; Marburg virus pseudotyped entry inhibition, cell reporter; 1.8% of 300,000 active; AID 540276; Potency, µM (doses to about 37.8 µM), for the others: top-dose activity change, negative = inhibition, most hits filed as inhibitors; calls by dose curve; tested in HEK293 cells; note: potency is the fitted concentration of half-maximal effect
# FMDV antiviral: blocks foot and mouth disease virus. FMDV antiviral cell-based qHTS. Potency, µM (top dose mostly 57.9 µM), for inactives: at the highest dose activity change, negative = inhibition, usual class: inhibitors. 1.2% of 410,000 active; calls by dose curve; tested in HEK293T cells; note: read-out not given here; potency is the fitted concentration of half-maximal effect; nearly all actives have a fitted effect of over 45% in size
# LASV entry inh: Lassa virus entry inhibition. Lassa virus pseudotype entry inhibition, cell reporter. 1.2% of 300,000 active. Potency, µM (titrated, usually from 37.9 µM), without a hit: top-dose activity change, negative = inhibition, usual class: inhibitors. AID 540256; calls by dose curve; tested in HEK293 cells; note: potency is the fitted concentration of half-maximal effect; nearly all actives have a fitted effect of over 50% in size
# * hit, by the source's call; i = inactive; ? = inconclusive; . = not tested or not shown; + = active, no number; [ ] = dose if it differs, or a comment. Shown are actives, neighbours in structure and some others; about 6.5% of the full set was active somewhere. % is set by controls: 0 for no effect and ±100 for the full control effect.
SMILES,Vaccinia mCherry,HCMV antiviral,Vaccinia Venus,Marburg entry inh,FMDV antiviral,LASV entry inh
COc1ccc(N2C3=[N+](CCCC3)CC2(C)O)cc1 (configuration not stated),.,-78*,.,4%,-23%,3%
COc1cccc2c1C(=O)c1c(O)c3c(c(O)c1C2=O)C[C@@](O)(C(=O)CO)C[C@@H]3O[C@H]1C[C@H](N)[C@H](O)[C@H](C)O1,73%,-98*,469%,0.73µM*,?,0.37µM*
CCC[C@@H](/C=C/C(=O)OC(C)(C)C)NC(=O)C(F)(F)F,.,21,.,.,.,.
CCN(CC(=O)Nc1cc(Cl)ccc1C)C(=O)C1CCN(c2ncnc3sc(C)c(C)c23)CC1,11µM*,0,?,.,18µM*,.
COc1cc(/C=N/Nc2nc(C)cc(C)n2)ccc1OC(=O)c1ccco1,-3%,-17,-9%,7%,3%,?
CCSc1nnc(NC(=O)C(CC)(C(F)(F)F)C(F)(F)F)s1,.,?,?,?,?,13µM*
CCCOc1ccc(/C=N/NC(=S)Nc2ccccc2[N+](=O)[O-])c(O)c1,2.8µM*,-101*,?,?,?,8.2µM*
Cc1[nH][nH]c(=O)c1C(c1c(C)[nH][nH]c1=O)c1cn(Cc2ccc(Cl)c(Cl)c2)c2ccccc12,-27%,?,-21%,8.2µM*,?,?
Cc1ccc(N(CCC(=O)O)S(=O)(=O)c2ccccc2)cc1,i,-21,-18%,?,-11%,1%
Cc1cc(C(=O)N2CCOCC2)c(C)o1,i,-99*,7%,17%[46.1 µM],-8%,6%[46.1 µM]
Cc1ccc(S(=O)(=O)Nc2cccnc2Oc2ccc(Cl)cc2)cc1,.,14,.,.,-17%,.
O=C(C[n+]1ccnc2ccccc21)c1ccc(Br)cc1,-9%,.,-2%,.,.,.
Oc1cc(-c2cccs2)cc2c1OCCN(Cc1cn[nH]c1-c1ccc(Cl)cc1)C2,0%,.,-11%,.,1%,.
CSc1nn(Cc2ccc(Br)cc2)c(N(C(C)=O)C(C)=O)c1S(=O)(=O)c1ccccc1,?,?,?,?,-26%,?
CC1CCC(NC(=O)c2ccc3c(c2)S(=O)(=O)c2ccccc2C3=O)CC1 (configuration not stated),?,-67*,-16%,.,10%,.
CC(C)CN1CC2(CCN(C(=O)c3csnn3)CC2)C1,.,.,.,.,-1%,.
Cc1csc2nc(COc3ccccc3NC(=O)c3ccco3)cc(=O)n12,-19%,28,-9%,11%[46.1 µM],-2%,11%[46.1 µM]
COc1ccc(/C=C/C(=O)c2ccccc2)cc1COc1ccccc1F,.,-8,.,?,20µM*,-29%
O=C1c2cccc3c([N+](=O)[O-])ccc(c23)C(=O)N1c1ccccn1,i,-103*,10%,10µM*,?,?
CCOc1ccc2c(ccc(/C=C/c3cc(C)c4cccnc4c3O)[n+]2C)c1,?,.,?,16µM*,?,?
COc1ccccc1-c1ccnc(-n2ncc(C(=O)N(C)C(C)c3nc(C)cs3)c2C2CC2)n1 (configuration not stated),-12%,.,-7%,.,29%,.
CCCc1ccc(Oc2cn[nH]c2-c2ccc(O)cc2O)cc1,.,-68*,.,-20%,0%,?
Cc1ccccc1-c1ccc(CN2CCc3nnc(C(NS(C)(=O)=O)C(C)C)n3CC2)cc1 (configuration not stated),-4%,.,-18%,.,-15%,.
COc1ccc(Nc2c3c(nc4ccc(C)cc24)CCC3)cc1,.,-81*,.,.,?,.
CN(c1ccc(OCC(=O)Nc2nc3ccccc3s2)cc1)S(=O)(=O)c1ccccc1,.,?,.,0%,11µM*,.
SMILES,Vaccinia mCherry,HCMV antiviral,Vaccinia Venus,Marburg entry inh,FMDV antiviral,LASV entry inh
Cc1ccc2c(c1)C(=O)C(=O)N2CCOc1ccccc1,-16%,-73*,-13%,?,13%,?
COc1cccc(/C=N/Nc2nc(Nc3ccccc3)nc(-n3nc(C)cc3C)n2)c1O,.,59,?,?,-23%,16µM*
CC(=O)N1CCN(c2ccc(C(N)=O)cc2[N+](=O)[O-])CC1,0%,-33,-12%,?,-12%,2%[46.1 µM]
CNc1ccc(Br)cc(C(=O)/C=C/c2ccc(OC)cc2)c1=O,i,3,-6%,-17%,16µM*,-15%
CC(C)=CCC/C(C)=C/CC/C(C)=C/CCC1(C)CCc2cc(O)ccc2O1 (configuration not stated),-11%,.,-6%,.,.,.
Cc1noc(C)c1S(=O)(=O)N1CCC(C(=O)NCCC2=CCCCC2)CC1,-5%,-102*,-9%,?,0%,11%
O=C(NCc1ccc(Cl)cc1)c1ccc2c(=O)n(CC3CCCO3)c(=S)[nH]c2c1 (configuration not stated),-15%,?,-2%,8%[46.1 µM],18µM*,?
Cc1ccc(CCNC(=O)c2ccc3c(Cl)c4c(nc3c2)CCCC4)cc1,-11%,-24,1%,9%[46.1 µM],0%,-13%[46.1 µM]
Cc1ccc(N2C(N)=NC(N)=NC2(C)C)c(C)c1,.,-24,-19%,3%,-13%,12%
Cc1ccc(Cn2c(SCc3ccc(C(=O)NC4CCCCC4)cc3)nc3ccncc32)cc1,-22%,?,-25%,-26%[46.1 µM],?,.
NC(CS)C(=O)O (configuration not stated),-18%,.,-9%,.,.,.
CC(C)Oc1ccc(C(=O)N(Cc2ccc(N(C)C)cc2)C2CCS(=O)(=O)C2)cc1 (configuration not stated),-7%,6,-8%,-24%[46.1 µM],-14%,1%[46.1 µM]
Cc1cc(C)c(NC(=O)C2CCN(c3nc4ccccc4[nH]3)CC2)c(C)c1,-10%,+,-8%,.,2%,12%[46.1 µM]
Cc1ccc(-c2noc(CCC(=O)NC3CCCC3)n2)cc1,0%,2,-11%,?,-9%,?
N#CC1=C(N)Oc2cc(Nc3ccccc3)ccc2C1c1ccncc1 (configuration not stated),.,10,?,18µM*,?,?
COC(=O)c1sccc1S(=O)(=O)N(CC(=O)NCc1ccc(F)cc1)c1ccc(Cl)cc1,-8%,9,-8%,.,21%,?
CCOC(=O)c1cnc(-n2nc(C)cc2C)nc1Nc1ccc(C)cc1,-17%,26,-4%,?,-15%,11%
COc1cc(CNC23CC4CC(CC(C4)C2)C3)ccc1OCc1ccccc1,i,-28,-7%,5µM*,-8%,20%[46.1 µM]
CCN(CC)S(=O)(=O)c1ccc(S(=O)(=O)N2CCC(C(=O)NC3CCN(Cc4ccccc4)CC3)CC2)cc1,7%,.,-5%,?,-5%,.
Cc1ccc(CNC(=O)CCS(=O)(=O)c2ccc3c(c2)NC(=O)C(C)S3)cc1 (configuration not stated),.,-28,.,.,?,.
O=C(CCS(=O)(=O)c1ccccc1)Nc1nc(-c2ccccn2)cs1,10µM*,-103*,?,.,-24%,.
Cc1cncn1CCc1nc2c3ccccc3nc(SCC(=O)Nc3ccc(F)cc3)n2n1,-2%,-5,10%,.,-11%,7%[46.1 µM]
CCCCOc1ccc(C(=O)Nc2ccncc2)cc1,.,-76*,?,?,?,?

# Screens deposited in PubChem by National Center for Advancing Translational Sciences (NCATS).
